In PubChem BioAssay (NCI) one finds growth data, which are given here for 40 molecules.

Each structure is given as a SMILES string. The panel holds about 83,000 compounds, 20% with a hit somewhere; the sample as a whole holds those more often.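 Note: values are percent growth. 100 is the growth of untreated cells, values between 100 and 0 indicate rising inhibition; between -100 and 0 indicates cell death.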 The source made the active and inactive calls.

The subject of the assay is SNB-75 CNS. Put plainly: NCI-60 one-dose screen, 48 h (100 = growth as untreated, 0 = no growth, -100 = all killed). Conditions: 10 µM unless noted. How it is done:
Growth inhibition of the SNB-75 human tumor cell line is measured as a screen for anti-cancer activity. Cells are grown in 96 well plates and exposed to the test compound for 48 hours. Compounds are tested at a single concentration, which is 10^-5 M for most compounds. The reported endpoint is percent growth (GI% or GIPRCNT), where numbers from 0 - 100% represent growth inhibition, and numbers from -100% - 0 represent cell death. For example, a value of 40 represents 60% growth inhibition. A value of 0 means no net growth occurred over the course of the experiment. A value of -40 indicates 40% of cells at the beginning of the experiment died by the end of the experiment. A value of -100 means all cells are dead at the end of the experiment.
NCI-60 Human Tumor Cell Lines Screen was performed using the standard one-dose NCI protocol, which is described in more detail at https://dtp.cancer.gov/discovery_development/nci-60/default.htm.
Compounds with GIPRCNT values below 10 were considered active. Activity score was based on GIPRCNT using the following formula: […]
Score is 0 for GIPRCNT values of 100 or above, 50 for GIPRCNT values of 0, and 100 for GIPRCNT values of -100.
`CC1(C)CC2=C3C=C[C@@H]4[C@@]5(C)CCC(=O)C(C)(C)[C@@H]5CC[C@@]4(C)[C@]3(C)CC[C@@]2(C(=O)O)CC1=O`: the growth is 10% (inactive).
To `COc1cc(CNC(=O)CCCC/C=C/C(C)C)ccc1OCc1nnc(Nc2ccc([N+](=O)[O-])cc2)o1` belongs 48.7% (inactive); to `O=[N+]([O-])c1ccc(-c2nc(N3CCOCC3)c3c4c(sc3n2)CCCC4)cc1`, 76.6% (inactive); to `CN1C(=O)/C(=C/c2ccc(C(=O)Nc3ncc(Cc4ccc(Cl)cc4)s3)cc2)SC1=S`, 52.1% (inactive).
To `CO[C@]12C=C/C(=C(/C(=O)OCc3cccnc3)C(=O)CCCCCCCC[C@@]3(OC)C=C/C(=C(/C(=O)OCc4cccnc4)C(=O)CCCCCCCC1)O3)O2` belongs 55% (inactive); to `COCCn1cc(-c2nc(-c3cc4cccnc4n3CCOC)cs2)c2cc(OC)ccc21`, 62.6% (inactive); to `CN1C(=O)/C(=C/c2cn(-c3ccccc3)nc2-c2ccccc2)SC1=S`, 101% (inactive).
The same measure for `Clc1ccc(Sc2cnc(-c3ccccc3)o2)cc1`: 92.6% (inactive); for `O=C1c2cccnc2C(=O)c2c1c(C(=O)NCCCN1CCCCC1)c1ccccn21`: -95.3% (active); for `CCCCCCCCCCCCCCCC(N)c1ccccc1` (stereo not given): 66.2% (inactive).
Turning to `Cc1ccc2c(n1)C(=O)c1[nH]c3ccccc3c1C2=O`, the growth was -37.8% (active).
The same measure for `Fc1ccc(Nc2nc3nonc3nc2Nc2ccc(I)cc2)cc1`: -5.57% (active); for `Cc1cc2c(O)c(-c3cccc(Cl)c3)c3sc(=O)oc3c2cc1C`: 36.1% (inactive).
The same measure for `N#Cc1cccc(NC(=O)c2oc3ccccc3c2-c2cnn(-c3ccccc3)c2)c1`: 86.3% [50 µM] (inactive); for `Cc1ccc(-c2cc(-c3ccc(Cl)cc3)nc(NC(=O)c3cccnc3)n2)cc1`: 99.8% (inactive).
To `CN(C)CCCC1(c2ccc(F)cc2)OCc2cc(-c3cncc4ccccc34)ccc21` (stereo not given) belongs 41.6% (inactive).
Turning to `COc1ccccc1NC(=O)Cn1cc(CN2CCN(c3ccnc4cc(Cl)ccc34)CC2)nn1`, the growth was 75.2% (inactive).
On to `O=C(/C=C(/C=C/c1cccc2[nH]ccc12)OB(F)F)/C=C/c1cccc2[nH]ccc12`, for which the growth was -40.4% (active).
The same measure for `CC[C@]12C=CCN3CC[C@@]4(c5cc(NC(=O)CCC(=O)OCc6cn(Cc7ccc(F)cc7)nn6)c(OC)cc5N(C)[C@H]4[C@@](O)(C(=O)OC)[C@@H]1OC(C)=O)[C@@H]32`: 97% (inactive); for `O=C(Cn1c(=O)sc2ccccc21)NNS(=O)(=O)c1ccccc1[N+](=O)[O-]`: 83.3% (inactive).
To `O=C1/C(=C/c2cccs2)SC(=S)N1CCCN1CCOCC1` belongs 99% (inactive).
Regarding `CN(Cc1ccc(C(F)(F)F)cc1)CC(O)C(=O)Nc1ccc(Cl)cc1` (stereo not given), the growth was 24.6% (inactive).
To `C=C1C(=O)O[C@H]2[C@H]1CC/C(COC(=O)CSCCSCC(=O)OC/C1=C/CC[C@@]3(C)O[C@H]3[C@H]3OC(=O)C(=C)[C@@H]3CC1)=C\CC[C@@]1(C)O[C@@H]21` belongs 56.6% (inactive).
The same measure for `Cc1ccc(/C=N/Nc2nc(Nc3ccccc3)nc(-n3nc(C)cc3C)n2)cc1`: 83.4% (inactive); for `Cc1ccc(C(C(N)=O)C(C(N)=O)c2ccccc2)cc1` (stereo not given): 114% (inactive); for `O=c1c2cc(-c3ccccc3)sc2nc2sc(-c3ccccc3)nn12`: 113% (inactive).
The same measure for `Cn1c(O)c(C=NCCN=Cc2c(O)n(C)c(=O)n(C)c2=O)c(=O)n(C)c1=O`: 88.3% (inactive); for `COc1ccc(C(=O)C2C(c3ccc(OC)cc3)CN(C)C23C(=O)Nc2ccccc23)cc1` (stereo not given): 76.7% (inactive); for `O=C(c1ccc(Cl)cc1)N1CCN(c2ccnc3cc(Cl)ccc23)CC1`: 110% (inactive).
For `N#Cc1cccc(-c2c(-c3ccc4ccccc4c3)oc3ccccc3c2=O)c1`, the growth is 51.1% (inactive).
To `CC(=O)c1cc(O)c2ccccc2c1O` belongs 70.7% (inactive).
To `COc1ccc2c(O)c(/C=C3\N=Nc4ncccc43)oc2c1C[C@H]1CCNC[C@H]1F` belongs -61.2% (active); to `CCOC(=O)CNP(=O)(OC[C@@H](Cc1ccccc1)NC(=O)c1cc2ccccc2s1)Oc1ccccc1` (stereo not given in full), 35.2% (inactive).
To `CC1(C)CCC(S(=O)(=O)c2ccc3c(c2)/C(=N\O)c2cc(S(=O)(=O)N4CCC(O)(c5cccc(C(F)(F)F)c5)CC4)ccc2-3)CC1` belongs -98.2% (active); to `CCSc1nc(NC)c2cc(-c3ccc(C(F)(F)F)cc3)ccc2n1`, 99.4% (inactive).
As for `CCCCCCCCn1ccc2cc(NC(=O)Cn3cc(CN4CCCCC4)nn3)ccc21`, the growth is 73.4% (inactive).
The same measure for `COc1cc(-n2cc(-c3cc(O)c(C/C=C(\C)CCC=C(C)C)c(O)c3)nn2)cc2c1O[C@]1(C)CC[C@@H](O)C(C)(C)[C@H]1C2`: 7.34% (active).
The same measure for `O=C(/C=C/c1cn(-c2ccccc2)nc1-c1ccc([N+](=O)[O-])cc1)c1ccc(Cl)cc1`: -5.08% (active); for `COc1ccc(CC(C#N)c2cc3ccccc3[nH]2)cc1` (stereo not given): 78.2% (inactive); for `NC(=O)CCC(C(=O)O)N1C(=O)c2ccc(O)cc2C1=O` (stereo not given): 128% (inactive).
